# In PubChem BioAssay (NCI):
# About 83,000 compounds went through this panel and 20% of them were active in at least one assay; those are over-represented in the sample as a whole.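 Interpretation: 100, growth as untreated; towards 0, rising growth inhibition; 0, no net growth; 0 to -100, cell death. Compounds scoring below 10 were considered active.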 A number with no mark means an inactive call. Active and inactive are the calls of the source.
# System: NCI/ADR-RES ovarian
# Assay: NCI-60 one-dose screen, 48 h (100 = growth as untreated, 0 = no growth, -100 = all killed)
# Settings: 10 µM unless noted
# Protocol: Growth inhibition of the NCI/ADR-RES human […] tumor cell line is measured as a screen for anti-cancer activity. Cells are grown in 96 well plates and exposed to the test compound for 48 hours. Compounds are tested at a single concentration, which is 10^-5 M for most compounds. The reported endpoint is percent growth (GI% or GIPRCNT), where numbers from 0 - 100% represent growth inhibition, and numbers from -100% - 0 represent cell death. For example, a value of 40 represents 60% growth inhibition. A value of 0 means no net growth occurred over the course of the experiment. A value of -40 indicates 40% of cells at the beginning of the experiment died by the end of the experiment. A value of -100 means all cells are dead at the end of the experiment.
# NCI-60 Human Tumor Cell Lines Screen was performed using the standard one-dose NCI protocol, which is described in more detail at https://dtp.cancer.gov/discovery_development/nci-60/default.htm.
# Compounds with GIPRCNT values below 10 were considered active. Activity score was based on GIPRCNT using the following formula: […]
# Score is 0 for GIPRCNT values of 100 or above, 50 for GIPRCNT values of 0, and 100 for GIPRCNT values of -100.
row,Compound,growth
1,COC(=O)c1c2c(c(C)[n+]([O-])c1C)C(=O)C(NCc1ccc(O)cc1)=CC2=O,-6.46% (active)
2,COc1ccc(C2CC(c3cc(OC)c(OC)c(OC)c3)=NN2c2ccc(S(N)(=O)=O)cc2)cc1 (stereo not given),55.4%
3,Cc1ccc(C(=O)Nc2ccccc2N)cc1,44.2%
4,COc1ccc(OC)c2ncccc12,100%
5,Cc1cc(Cl)c2c(Cl)ccc(Cl)c2n1,114%
6,COc1ccc(OC)c(/C=C2\Oc3cc(O)ccc3C2=O)c1,92.9%
7,Cc1c(NCC(=O)Nc2nc3ccccc3[nH]2)c(=O)n(-c2ccccc2)n1C,101%
8,FC(F)(F)c1cc(CNc2nc(Cl)ncc2Br)cc(C(F)(F)F)c1,92.7%
9,COc1cc2nc(SCc3cc(OC)c(OC)c(OC)c3)n(-c3ccccc3OC)c(=O)c2cc1OC,62.9%
10,O=[N+]([O-])c1ccc2nc(N/N=C/c3ccc(O)cc3)sc2c1,81.7%
11,CCOC(=O)c1cc2c(n(C)c1=O)-c1cnn(-c3ccc(OC)cc3)c1CC2,114%
12,COc1nc2c(cc1S(=O)(=O)c1ccccc1)CCc1c-2cnn1-c1ccccc1Cl,70.2%
13,O=C1N/C(=C\c2ccccc2)c2ncccc21,103%
14,N#Cc1c(O)c2c(c(O)c1C#N)C(=O)c1ccccc1C2=O,0.847% (active)
15,NC(=O)c1cc(I)ccc1NC(=O)COc1ccc(Cl)cc1Cl,82.3%
16,COc1cc(-c2nc3ccccc3o2)cc(CN2CCN(c3ccccc3)CC2)c1O,69.4%
17,COc1ccc(C2SC(C)C(=O)N2CCc2cccs2)cc1OC (stereo not given),86.1%
18,CN1CCc2cccc3c2C1Cc1ccc(O)c(O)c1-3 (stereo not given),81%
19,Cn1c2c(cc(S(=O)(=O)c3ccccc3)c1=O)CCc1c-2cnn1-c1ccccc1Cl,113%
20,COCCOC1=C(Cl)C(=O)c2ccccc2C1=O,20.4%

row,Compound,growth
1,CCC(C)Oc1cc(/C=N/NC(=O)c2cnn3c2NC(c2ccccc2)C3)ccc1OC (stereo not given),18.6%
2,COc1cc(C(=O)N(C(C)C)C2CCCCC2)cc(OC)c1OC,96.1%
3,O=c1[nH]c(=O)n(Cc2ccc(F)cc2)cc1F,113% [50 µM]
4,Cc1nc(-c2ccccc2)cc2c(O)c(C(=O)N/N=C/Cc3ccccc3)[nH]c(=O)c12,109%
5,CC(=O)Nc1ccc(Sc2ccc([N+](=O)[O-])o2)cc1,15.9%
6,O=C(O)c1ccccc1Oc1cc(-c2ccco2)nc(OCCBr)n1,105%
7,CCOC(=O)c1c(-c2cc(OC)c(OC)c(OC)c2)csc1N,83.8%
8,COc1ccc(-c2c3c(N)c4c(nc3nc3c2c(C)nn3-c2ccccc2)CCCC4)cc1,86.6%
9,CCOC(=O)c1c(Cl)c2c(n1Cc1cc(OC)cc(OC)c1)-c1oncc1CCC2,8.44% (active)
10,Nc1cc2[nH]c(=O)c3ccccc3c2cc1Br,81.7%
11,NS(=O)(=O)c1ccc(C(=O)N/N=C(\CS(=O)(=O)c2ccccc2)c2cc3cc(Br)ccc3o2)cc1,98%
12,COC(=O)c1c2c(c(C)[n+]([O-])c1C)C(=O)C=C(NCc1cccc(Cl)c1)C2=O,-12.7% (active)
13,N#Cc1ccc(C(F)(F)F)nc1N1CCC(C(=O)Nc2ccc(Cl)cc2)CC1,72.1%
14,CCCCCCCCCCCCCCCC[N+]1(C)CCOCC1,94.9%
15,COc1cccc(C2CC(=O)Nc3cc4c(cc32)OCO4)c1OC (stereo not given),92.2%
16,COc1ccc(-c2nc3sccn3c2/C=C/C(=O)c2cc(OC)c(OC)c(OC)c2)cc1OC,-9.5% (active)
17,COc1ccc(OC)c(C2C(C#N)=C(N)Oc3cc(O)ccc32)c1 (stereo not given),94.7%
18,COc1ccc(/C=C2\CN(Cc3cn(CCCNc4ccnc5cc(Cl)ccc45)nn3)C/C(=C\c3ccc(OC)c(OC)c3)C2=O)cc1OC,94.4%
19,C1CCC([PH+](C2CCCCC2)C2CCCCC2[PH+](C2CCCCC2)C2CCCCC2)CC1.O=C(C1[CH-]CCCC1)C1CCCC[N-]1.[Au] (stereo not given),17.2%
20,Cc1ccc(S(=O)(=O)N2C/C(=C\c3cc(F)cc(F)c3)C(=O)/C(=C/c3cc(F)cc(F)c3)C2)cc1,7.23% (active)
